Measured values as given in PubChem BioAssay (NCI).
About 79,000 compounds went through this panel and 15% of them were active in at least one assay; those are over-represented in the sample as a whole. The source made the active and inactive calls. Rule as the data show it: active = growth inhibition above about 70%; inactive = the rest.

How the values were obtained:
[1] = NCI Yeast Anticancer Drug Screen. Data for the rad50 strain (AID 155);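 also: 0% = growth of vehicle-only cultures of the same strain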; details: S. cerevisiae rad50 strain growth inhibition, stronger effect = higher value
Summary of the method: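 Inhibition values express reduced yeast growth in compound-treated cultures relative to vehicle-treated controls.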

[2] = NCI Yeast Anticancer Drug Screen. Data for the mec2-1 strain (AID 157); details: S. cerevisiae mec2-1 strain, stronger effect = higher value
Summary of the method: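 Mutant yeast (mec2-1) grown with compound; growth inhibition relative to vehicle control reported.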

[3] = NCI Yeast Anticancer Drug Screen. Data for the sgs1 mgt1 strain (AID 161);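 also: 0% = growth of cultures given vehicle only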; details: S. cerevisiae sgs1 mgt1 strain, stronger effect = higher value
Summary of the method: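 Compounds are added to genetically altered yeast, and growth is compared with cultures given vehicle alone to give percent inhibition.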

[4] = NCI Yeast Anticancer Drug Screen. Data for the cln2 rad14 strain (AID 165);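 also: 0% = growth equal to vehicle treated cultures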; details: S. cerevisiae cln2 rad14 strain, stronger effect = higher value
Summary of the method: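 Readout is yeast growth inhibition versus vehicle-treated controls, using a strain with cln2 and rad14 alterations exposed to compound.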

[5] = NCI Yeast Anticancer Drug Screen. Data for the bub3 strain (AID 167); details: S. cerevisiae bub3 mutant strain, stronger effect = higher value
Summary of the method: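 Steps: expose the mutant yeast strain to compound; grow alongside vehicle-treated cultures; measure growth; express inhibition against the vehicle cultures.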

[6] = NCI Yeast Anticancer Drug Screen. Data for the mlh1 rad18 strain (AID 175); details: S. cerevisiae mlh1 rad18 strain growth inhibition, stronger effect = higher value
Summary of the method: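 Genetically defined yeast (DNA repair-deficient) exposed to compounds; growth inhibition determined relative to vehicle.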

[7] = at 5.0 µM (retest, dose inferred, filed as 0.5)
[8] = at 50.0 µM (retest, dose inferred, filed as 5.0)

Measured: growth inhibition

Oc1ccc(N=Nc2ccccc2)c(O)c1.Oc1ccc(N=Nc2ccccc2)c(O)c1.[Cu]
active: [1]; [8] 96% | [1]; at 50.0 µM 98.1% | [2]; [8] 98% | [2]; at 50.0 µM 98.2% | [3]; [8] 97% | [3]; at 50.0 µM 98.9% | [4]; [8] 92% | [4]; at 50.0 µM 97.3% | [5]; [8] 95% | [5]; at 50.0 µM 97% | [6]; [8] 96% | [6]; at 50.0 µM 97.1%
inactive: [1]; [7] 13% | [2]; [7] 16% | [3]; [7] 21% | [4]; [7] 1% | [5]; [7] 15% | [6]; [7] 12%

O=C1C=CC(=O)C(c2ccccc2)=C1
inactive: [1]; [7] 12% | [2]; [7] 24% | [3]; [7] 18% | [4]; [7] 16% | [5]; [7] 3% | [6]; [7] 18%
active: [1]; [8] 99% | [1]; at 50.0 µM 99.5% | [2]; [8] 99% | [2]; at 50.0 µM 99.5% | [3]; [8] 99% | [3]; at 50.0 µM 99.5% | [4]; [8] 99% | [4]; at 50.0 µM 98.8% | [5]; [8] 99% | [5]; at 50.0 µM 99.5% | [6]; [8] 99% | [6]; at 50.0 µM 99.2%

O=S(=O)(NC1CCCCC1)c1ccc2c(c1)OCCOCCOCCOCCO2
active: [3]; at 50.0 µM 70.7% | [5]; at 50.0 µM 73.2%
inactive: [1]; [7] 7% | [1]; [8] 22% | [1]; at 50.0 µM 40.3% | [2]; [7] 9% | [2]; [8] 37% | [2]; at 50.0 µM 23.8% | [3]; [7] 0% | [3]; [8] 63% | [4]; [7] -7% | [4]; [8] 39% | [4]; at 50.0 µM 36% | [5]; [7] -24% | [5]; [8] 53% | [6]; [7] 5% | [6]; [8] 31% | [6]; at 50.0 µM 65.5%

O=C(O)c1cc(C(=O)O)c(C(=O)O)cc1C(=O)O.[NH-]C1CCCC1.[NH-]C1CCCC1.[NH-]C1CCCC1.[NH-]C1CCCC1.[Pt+2].[Pt+2]
inactive: [1]; [7] 4% | [2]; [7] 10% | [3]; [7] 15% | [4]; [7] 0% | [5]; [7] -1% | [6]; [7] 16%
active: [1]; [8] 99% | [1]; at 50.0 µM 99.5% | [2]; [8] 100% | [2]; at 50.0 µM 99.6% | [3]; [8] 99% | [3]; at 50.0 µM 99.5% | [4]; [8] 99% | [4]; at 50.0 µM 99% | [5]; [8] 99% | [5]; at 50.0 µM 99% | [6]; [8] 99% | [6]; at 50.0 µM 99%

COc1ccc(NC(=O)CSC(N)=O)cc1
inactive: [1]; [7] 5% | [1]; [8] 12% | [1]; at 50.0 µM 49.1% | [2]; [7] -1% | [2]; [8] 20% | [2]; at 50.0 µM 23.2% | [3]; [7] 3% | [3]; [8] 18% | [3]; at 50.0 µM 64.1% | [4]; [7] 0% | [4]; [8] -5% | [4]; at 50.0 µM 21.9% | [5]; [7] 3% | [5]; [8] 25% | [5]; at 50.0 µM 53% | [6]; [7] 3% | [6]; [8] 12% | [6]; at 50.0 µM 51.6%

[Br][Pt+2][Br].[NH-]c1cccc(I)c1.[NH-]c1cccc(I)c1
active: [6]; [8] 81% | [6]; at 50.0 µM 88.8%
inactive: [1]; [7] 2% | [1]; [8] 60% | [1]; at 50.0 µM 39.5% | [2]; [7] 1% | [2]; [8] 31% | [2]; at 50.0 µM 22.2% | [3]; [7] 8% | [3]; [8] 39% | [3]; at 50.0 µM 30.8% | [4]; [7] -1% | [4]; [8] 27% | [4]; at 50.0 µM 12.6% | [5]; [7] 1% | [5]; [8] -5% | [5]; at 50.0 µM 3.25% | [6]; [7] 5%

Cc1ccc(S(=O)(=O)Nn2c(S)c(C#N)c(-c3ccc([N+](=O)[O-])cc3)c(C#N)c2=O)cc1
inactive: [1]; [7] 25% | [1]; [8] 59% | [1]; at 50.0 µM 49.6% | [2]; [7] 8% | [2]; [8] 35% | [2]; at 50.0 µM 46.6% | [3]; [7] 24% | [4]; [7] 43% | [4]; [8] 43% | [4]; at 50.0 µM 29.8% | [5]; [7] 45% | [5]; [8] 65% | [5]; at 50.0 µM 54.6% | [6]; [7] 19% | [6]; [8] 46% | [6]; at 50.0 µM 59%
active: [3]; [8] 78% | [3]; at 50.0 µM 72.3%

CSc1nc2nn(Cc3ccccc3)cc2c(=O)[nH]1
inactive: [1]; [7] -6% | [1]; [8] 22% | [1]; at 50.0 µM -7.95% | [2]; [7] 10% | [2]; [8] 19% | [2]; at 50.0 µM -4.85% | [3]; [7] 9% | [3]; [8] 21% | [3]; at 50.0 µM 2.4% | [4]; [7] 17% | [4]; [8] 50% | [4]; at 50.0 µM -22.8% | [5]; [7] 27% | [5]; [8] 47% | [5]; at 50.0 µM -9.9% | [6]; [7] 20% | [6]; [8] 39% | [6]; at 50.0 µM 11.8%

CCCCCC1OC1CC1OC1CCCCCCCC(=O)OC (stereo not given)
inactive: [1]; [7] -2% | [1]; [8] 1% | [1]; at 50.0 µM 36.5% | [2]; [7] -1% | [2]; [8] -2% | [2]; at 50.0 µM 18.8% | [3]; [7] -4% | [3]; [8] 4% | [3]; at 50.0 µM 40.4% | [4]; [7] -4% | [4]; [8] -8% | [4]; at 50.0 µM -27.4% | [5]; [7] -1% | [5]; [8] -7% | [5]; at 50.0 µM 50.1% | [6]; [7] 4% | [6]; [8] 1% | [6]; at 50.0 µM 59%

CCOC(=O)c1cc(C)ccc1-c1ccc(C)cc1C(=O)OCC
inactive: [1]; [7] 1% | [1]; [8] 29% | [1]; at 50.0 µM 57.6% | [2]; [7] -10% | [2]; [8] 8% | [2]; at 50.0 µM 67.8% | [3]; [7] 1% | [3]; [8] 68% | [4]; [7] -1% | [4]; [8] 17% | [4]; at 50.0 µM 3.55% | [5]; [7] 6% | [5]; [8] 46% | [6]; [7] 2% | [6]; [8] 28%
active: [3]; at 50.0 µM 77% | [5]; at 50.0 µM 86.8% | [6]; at 50.0 µM 75.5%
